Measured values published in PubChem BioAssay AID504333 (National Center for Advancing Translational Sciences (NCATS), 2011).
The whole screen tested about 360,000 compounds, of which about 16,000 (4.4%) were called active. Inconclusive results (about 9%) are left out. Many of the other results were omitted from the sample, so actives are more common in it than they were. A number with no mark means an inactive call. Calls follow the shape of the dose curve; as a rule, active = well fitted inhibition curve with a large enough effect; inconclusive = small, poorly fitted or top-dose-only effect; inactive = no such curve, though single readings can be large or run the other way.

Target: Bromodomain adjacent to zinc finger domain protein 2B (Homo sapiens) (UniProt Q9UIF8)
Sequence (Q9UIF8 whole entry, looked up, the tested form may be a part): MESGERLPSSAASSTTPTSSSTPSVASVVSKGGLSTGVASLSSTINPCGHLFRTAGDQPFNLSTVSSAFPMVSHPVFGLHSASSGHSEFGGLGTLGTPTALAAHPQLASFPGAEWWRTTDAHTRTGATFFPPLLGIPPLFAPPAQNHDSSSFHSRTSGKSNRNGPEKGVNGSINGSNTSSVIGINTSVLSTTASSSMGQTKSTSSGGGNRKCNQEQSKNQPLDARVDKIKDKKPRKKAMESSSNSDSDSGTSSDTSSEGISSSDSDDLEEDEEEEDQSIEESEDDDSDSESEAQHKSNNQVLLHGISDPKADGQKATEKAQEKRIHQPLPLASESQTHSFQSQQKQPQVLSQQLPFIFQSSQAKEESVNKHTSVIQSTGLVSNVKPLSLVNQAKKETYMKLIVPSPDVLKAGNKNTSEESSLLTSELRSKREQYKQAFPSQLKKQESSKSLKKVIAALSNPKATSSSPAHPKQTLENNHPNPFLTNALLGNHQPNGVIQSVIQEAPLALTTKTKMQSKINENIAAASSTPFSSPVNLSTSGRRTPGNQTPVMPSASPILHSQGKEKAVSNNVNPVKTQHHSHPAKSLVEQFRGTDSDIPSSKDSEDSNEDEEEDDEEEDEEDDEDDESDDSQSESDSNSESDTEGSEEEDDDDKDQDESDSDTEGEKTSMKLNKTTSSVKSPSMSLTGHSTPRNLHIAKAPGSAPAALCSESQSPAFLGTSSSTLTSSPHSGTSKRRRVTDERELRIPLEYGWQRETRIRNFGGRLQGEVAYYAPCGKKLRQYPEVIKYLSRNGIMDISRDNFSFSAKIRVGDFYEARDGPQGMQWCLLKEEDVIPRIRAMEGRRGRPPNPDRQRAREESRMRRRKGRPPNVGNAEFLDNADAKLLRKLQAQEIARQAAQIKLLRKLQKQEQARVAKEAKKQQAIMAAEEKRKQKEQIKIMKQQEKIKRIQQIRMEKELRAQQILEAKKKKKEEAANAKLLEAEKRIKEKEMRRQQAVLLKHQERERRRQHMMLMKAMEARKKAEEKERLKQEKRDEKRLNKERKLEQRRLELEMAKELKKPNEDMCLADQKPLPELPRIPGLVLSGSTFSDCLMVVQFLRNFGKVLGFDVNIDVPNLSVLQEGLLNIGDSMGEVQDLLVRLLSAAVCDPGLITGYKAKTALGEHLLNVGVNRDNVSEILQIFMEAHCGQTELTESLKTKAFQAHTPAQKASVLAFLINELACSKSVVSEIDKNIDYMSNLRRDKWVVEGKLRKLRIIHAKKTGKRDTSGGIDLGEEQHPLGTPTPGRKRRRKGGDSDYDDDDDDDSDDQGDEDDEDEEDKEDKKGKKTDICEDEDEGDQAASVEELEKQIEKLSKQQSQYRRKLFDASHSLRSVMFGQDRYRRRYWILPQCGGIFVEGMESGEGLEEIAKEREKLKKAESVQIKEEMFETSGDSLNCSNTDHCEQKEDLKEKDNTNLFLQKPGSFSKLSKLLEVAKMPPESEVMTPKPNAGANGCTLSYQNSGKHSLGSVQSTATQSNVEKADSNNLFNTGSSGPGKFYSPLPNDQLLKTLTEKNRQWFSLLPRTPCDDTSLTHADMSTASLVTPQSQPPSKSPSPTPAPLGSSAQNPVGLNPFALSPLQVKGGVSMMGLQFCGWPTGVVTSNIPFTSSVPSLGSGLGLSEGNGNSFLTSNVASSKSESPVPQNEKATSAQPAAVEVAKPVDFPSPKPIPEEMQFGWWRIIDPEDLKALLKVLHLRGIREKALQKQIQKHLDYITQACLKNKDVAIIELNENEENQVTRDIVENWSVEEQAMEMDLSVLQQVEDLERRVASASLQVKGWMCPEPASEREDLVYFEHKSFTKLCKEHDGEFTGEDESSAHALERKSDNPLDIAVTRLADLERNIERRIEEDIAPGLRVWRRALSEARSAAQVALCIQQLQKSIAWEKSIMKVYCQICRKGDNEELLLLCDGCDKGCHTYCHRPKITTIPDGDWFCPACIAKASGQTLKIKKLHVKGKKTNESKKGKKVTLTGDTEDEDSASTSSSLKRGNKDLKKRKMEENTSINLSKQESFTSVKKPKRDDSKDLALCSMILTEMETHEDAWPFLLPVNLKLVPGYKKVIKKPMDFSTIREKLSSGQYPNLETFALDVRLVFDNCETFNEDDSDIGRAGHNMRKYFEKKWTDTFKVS
Assay: qHTS Assay for Inhibitors of BAZ2B; also: nearly all actives have a fitted effect of over 60% in size
Details: AlphaScreen BAZ2B-H3K14Ac peptide displacement; series mostly up to 114 µM; activity change, negative = inhibition: at the top concentration
Text: BAZ2B (bromodomain adjacent to zinc finger domain, 2B) belongs to a family of ubiquitously expressed bromodomain containing proteins, which biological function has not yet been elucidated. […] The interaction of BAZ2B with ISWI mediated by the BAZ1 motif has recently been described. […] The protocol is based on the AlphaScreen (PerkinElmer) displacement assay developed by NCGC [5], but uses the peptide ligand Biot-H3K14Ac, a high affinity binding partner for BAZ2B, in an AlphaScreen format. Although AlphaScreen has significant advantages with its utility in a variety of epigenetic target assays, the primary screening data provided in this deposition should be used with caution due to the prevalence of screening artifacts. The top compound concentration tested was 110uM in this assay, which increases number of actives and potential artifacts. An AlphaScreen counterscreen is highly recommended to be run against any putative actives to eliminate non-specific artifacts. Alternatively, one can use other AlphaScreen assays in PubChem to filter out promiscuous hits. Eberharter, A. et al. ACF1 improves the effectiveness of nucleosome mobilization by ISWI through PHD-histone contacts. The EMBO journal 23, 4029-4039. 2004. PMID: 15457208 [2] Jones, M.H. et al. A novel family of bromodomain genes. Genomics 63, 40-45. 2000. PMID: 10662543 [3] Yasgar, et al. Compound Management for Quantitative High-Throughput Screening. JALA. 2008 Apr;13(2):79-89. PMID: 18496600 [4] Inglese, et al. Quantitative high-throughput screening: a titration-based approach that efficiently identifies biological activities in large chemical libraries. Proc Natl Acad Sci. 1;103(31):11473-8. 2006. PMID: 16864780 [5] Quinn et al. A chemiluminescence-based method for identification of histone lysine methyltransferase inhibitors. Mol Biosyst 6(5): 782-8. 2010. PMID: 20567762 [6] Baell,Holloway. New substructure filters for removal of pan assay interference compounds (PAINS) from screening libraries and for their exclusion in bioassays. J Med Chem. 53(7):2719-40. 2010. PMID: 20131845 NIH Molecular Libraries Probe Production Network [MLPCN] NIH Chemical Genomics Center [NCGC] Structural Genomics Consortium (SGC) NIH Grant: 5U54 MH084681-02
To each well of a 1,536w plate, 2ul of BAZ2B protein (final 50nM) and 1ul biotinylated histone peptide acetylated at Lys14 [b-H3(5-23)K14Ac] (final 50nM) were added in 1x PBS buffer, pH 7.4, containing 0.01% Tween-20, using a nanoliter dispenser. Formation of a protein-peptide complex proceeded at room temperature for 30 min. A Kalypsys pin-tool was employed to transfer 23 nL of library compound solution in DMSO to each well. Following a 30 min incubation of the protein-peptide complex with compounds at room temperature, a mixture of 40 ug/mL each streptavidin-coated donor and nickel chelate acceptor AlphaScreen beads (final 10 ug/mL) were added in a 1ul dispense for a final volume of 4ul. A brief centrifugation followed (1000rpm, 1 min) and were then incubated protected from the light for 20 min at room temperature. Plates were read on an EnVision multilabel plate reader using the 1,536 plate HTS AlphaScreen aperture (excitation time 80 ms, measurement time 240 ms).
% is scaled to controls: 0 for no effect and ±100 for the full control effect; potency is read from the fitted curve at half-maximal effect.

| Compound | activity change, negative = inhibition | Potency |
| --- | --- | --- |
| Cc1cc(/C=C2/C(=O)NC(=O)N(Cc3ccco3)C2=O)c(C)n1-c1ccc(C(=O)O)cc1 |  | 56.2 µM (active) |
| COC(=O)C1=C(c2ccc(F)cc2OCc2ccccc2)C[C@@H]2CC[C@H]1N2C(=O)NCc1ccc(C(C)(C)C)cc1 | -29.9% |  |
| O=C(Cc1ccccc1)N1CCN(C2CCCCCC2)CC1 |  | 50.1 µM (active) |
| CN(C)CCN(CC1CCCN(Cc2ccccc2F)C1)C(=O)Cc1ccc(F)c(F)c1 (stereo not given) | 0.813% |  |
| c1ccc(CCNC2CCCCCC2)cc1 |  | 70.8 µM (active) |
| CN(C)CC1Oc2ccccc2OC1(O)c1ccccc1 (stereo not given) | 1.99% |  |
| CC1=CC(=Cc2sc3ccccc3[n+]2C)C=C(C)O1 | -25.3% |  |
| COc1ccc(C2N3CC(C)(C)CN23)cc1 (stereo not given) | -14.1% |  |
| C[C@]12CC[C@H](O)C[C@H]1CC[C@@H]1C2CC[C@]2(C)[C@@H](C3=CC(=O)OC3)[C@@H](O)C[C@]12O (stereo not given in full) | 4.14% |  |
| COc1ccccc1OC(=O)c1ccc(C)c(S(=O)(=O)N2CCOCC2)c1 | -19.5% |  |
| CCCCC(=O)N/N=C/c1c(O)n(-c2ccccc2)c(=O)[nH]c1=O |  | 50.1 µM (active) |
| CCOC(=O)c1c(C)c(C(=O)N2CCC3(CC2)OCCO3)c(C)n1CC | 9.98% |  |
| COc1ccc(C(=O)C2CN(C)CC2C(=O)c2ccc(OC)cc2)cc1 (stereo not given) | 2.95% |  |
| CN(C)c1ccc(NC(=O)CN2C3CCCC2CC(NC(=O)c2ccccc2)C3)cc1 (stereo not given) |  | 70.8 µM (active) |
| Cc1ccc(-n2c(C)cc(/C=C3\C(=O)NC(=O)N(C)C3=O)c2C)cc1C | -28.5% |  |
| CC(Cc1ccccc1)NCCC(c1ccccc1)c1ccccc1 (stereo not given) | 12.5% |  |
| Cc1cccc(N2C(=O)NC(=O)/C(=C\c3cnn(-c4ccccc4)c3)C2=O)c1 | -4.33% [at 57.1 µM] |  |
| COc1ccccc1CN1CCN(C(=O)Cc2ccccc2)CC1 |  | 50.1 µM (active) |
| O=c1[nH]c(=O)n(Cc2ccccc2)c(O)c1/C=N/Nc1c(F)c(F)c(F)c(F)c1F | -2.27% |  |
| CCOc1cc(N2CCOCC2)c(OCC)cc1NC(=O)C1=NN(c2cccc(C)c2)C(=O)CC1 |  | 8.91 µM (active) |
| CC(C)n1c(=O)c(C=Nc2ccc(Br)cc2)c(O)n(Cc2ccco2)c1=O | 3.28% |  |
| O=C1NC(=O)N(c2ccccc2)C(=O)/C1=C/c1ccc([N+](=O)[O-])s1 |  | 35.5 µM (active) |
| C=CCn1c(O)c(/C=N/N2CCOCC2)c(=O)[nH]c1=S | -10.9% |  |
| CCc1nc2ccccc2c(=O)n1-c1cccc(OC)c1 | 24.6% |  |
| O=c1[nH]c(=O)n(-c2ccccc2)c(O)c1C=NC12CN3CN(CN(C3)C1)C2 | -7.16% |  |

| Compound | activity change, negative = inhibition | Potency |
| --- | --- | --- |
| CCN(CC)C(=O)Oc1ccc(NC(=O)N2CCOCC2)cc1 | 14.1% |  |
| CCCCC(=O)N/N=C/c1c(O)n(CC)c(=S)n(CC)c1=O | 18.8% |  |
| COC(=O)C1=C(c2ccc(F)cc2OCc2ccccc2)C[C@@H]2CC[C@H]1N2C(=O)NCc1ccc2[nH]ccc2c1 | -12.4% |  |
| O=C1NC(=O)C(C/C=C/c2ccccc2)C(=O)N1 | -5.78% |  |
| COC(=O)C1=C(c2ccc(C(C)=O)cc2)C[C@@H]2CC[C@H]1N2C(=O)NCCNC(C)=O | 3.05% |  |
| Cc1c(Oc2cc(NN3CCCCC3)c([N+](=O)[O-])cc2[N+](=O)[O-])cccc1[N+](=O)[O-] | 0.574% |  |
| C=CCN1C(=O)C2(C(C(=O)OCC)=C(N)Oc3c2c(=O)oc2ccccc32)c2ccccc21 (stereo not given) | 1.37% |  |
| COC(=O)C1=C(c2ccc(Cl)c(C(F)(F)F)c2)C[C@@H]2CC[C@H]1N2C(=O)NC(C)C | 8.23% |  |
| CCOc1ccc(-c2cc(C)[n+](CCN(CC)CC)c(-c3ccc(OCC)cc3)c2)cc1 | -12.5% |  |
| CCC(=NCCc1ccccc1)c1c(O)n(C2CCCCC2)c(=O)[nH]c1=O | -21.4% |  |
| Cc1ccc(C2CN(C)CC2C(=O)c2ccc(F)cc2)cc1 (stereo not given) | -13% |  |
| O=C1NC(=O)N(CCc2ccc(F)cc2)C(=O)/C1=C/C=C/c1ccccc1 | 7.59% |  |
| COC(=O)C1=C(c2ccc3ccccc3c2)C[C@@H]2CC[C@H]1N2C(=O)NCCO | -6.21% |  |
| COc1cccc(N2C(=O)NC(=O)/C(=C\c3cn(C)c4ccccc34)C2=O)c1 | -0.686% |  |
| COc1ccc(CN2CCN(c3ccccc3F)CC2)c(OC)c1 |  | 50.1 µM (active) |
| O=c1[nH]c(O)c(C=Nc2cc(F)cc(F)c2)c(=O)[nH]1 | 7.43% |  |
| O=C(c1ccccc1[N+](=O)[O-])N1CCC2(CC1)OCCO2 | -1.71% |  |
| CCN1CCN(c2nc3c(c(=O)[nH]2)CCC3)CC1 | -11.1% |  |
| CC(=O)Nc1ccc(C(=O)C(Cc2ccccc2)N(C)C)cc1 (stereo not given) | -24% |  |
| O=c1[nH]c(CN2CC=C(c3ccccc3)CC2)nc2scc(-c3cccs3)c12 | -8.66% |  |
| COC(=O)C1=C(c2ccc(-c3ccccc3)c(F)c2)C[C@@H]2CC[C@H]1N2C(=O)NCc1ccc(F)cc1 | -1.72% |  |
| COc1ccccc1NC(=O)N1C[C@@H]2C[C@@H](C1)c1cccc(=O)n1C2 | 8.13% |  |
| CCCCC(=O)N/N=C/c1c(O)n(CCC2=CCCCC2)c(=O)[nH]c1=O |  | 79.4 µM (active) |
| CCOC(=O)C1(Cc2ccc(Cl)cc2)CCN(C(C)CCn2cccn2)CC1 (stereo not given) | -9.31% |  |
| CN1CCc2cc3c(cc2[C@H]1[C@@H]1OC(=O)c2c1ccc1c2OCO1)OCO3 | 6.42% |  |
